Measured values reported in ChEMBL document CHEMBL2218924, “A broad activity screen in support of a chemogenomic map for kinase signalling research and drug discovery” (Biochem J, 2013).

How the values were obtained:
[1] = target: Homeodomain-interacting protein kinase 3 (Homo sapiens) (UniProt Q9H422); conditions: at 10 µM
[2] = target: T1, Serine/threonine-protein kinase haspin (Homo sapiens) (UniProt Q8TF76); conditions: at 1 µM
T1 sequence (whole entry): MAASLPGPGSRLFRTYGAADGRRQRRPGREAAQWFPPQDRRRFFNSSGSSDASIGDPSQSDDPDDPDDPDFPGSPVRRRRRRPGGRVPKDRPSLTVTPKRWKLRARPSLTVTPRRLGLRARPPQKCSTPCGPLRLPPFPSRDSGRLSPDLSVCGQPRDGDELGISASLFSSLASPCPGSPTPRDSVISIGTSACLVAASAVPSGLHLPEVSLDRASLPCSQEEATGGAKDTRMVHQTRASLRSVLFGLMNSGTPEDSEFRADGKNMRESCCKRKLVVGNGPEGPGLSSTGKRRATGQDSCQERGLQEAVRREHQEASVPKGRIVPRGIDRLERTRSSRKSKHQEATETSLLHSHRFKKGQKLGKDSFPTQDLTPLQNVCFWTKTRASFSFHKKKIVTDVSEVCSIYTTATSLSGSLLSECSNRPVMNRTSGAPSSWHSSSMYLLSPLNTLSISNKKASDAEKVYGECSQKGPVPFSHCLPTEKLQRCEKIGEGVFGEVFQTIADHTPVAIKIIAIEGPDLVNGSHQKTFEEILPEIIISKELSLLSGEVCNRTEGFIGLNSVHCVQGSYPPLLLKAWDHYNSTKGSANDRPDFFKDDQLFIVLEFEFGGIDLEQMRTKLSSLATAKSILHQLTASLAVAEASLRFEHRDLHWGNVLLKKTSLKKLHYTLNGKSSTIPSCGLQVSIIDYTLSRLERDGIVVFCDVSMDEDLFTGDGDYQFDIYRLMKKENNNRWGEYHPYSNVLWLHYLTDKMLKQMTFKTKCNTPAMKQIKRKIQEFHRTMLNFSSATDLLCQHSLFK

[3] = target: T1, Serine/threonine-protein kinase haspin (Homo sapiens); conditions: at 10 µM
[4] = target: Tyrosine-protein kinase HCK (Homo sapiens) (UniProt P08631); conditions: at 10 µM
[5] = target: Insulin-like growth factor 1 receptor (Homo sapiens) (UniProt P08069); conditions: at 1 µM
[6] = target: Protein kinase C theta type (Homo sapiens) (UniProt Q04759); conditions: at 1 µM
[7] = target: Protein kinase C theta type (Homo sapiens) (UniProt Q04759); conditions: at 10 µM
[8] = target: T2, Protein kinase C iota type (Homo sapiens) (UniProt P41743); conditions: at 1 µM
T2 sequence (whole entry): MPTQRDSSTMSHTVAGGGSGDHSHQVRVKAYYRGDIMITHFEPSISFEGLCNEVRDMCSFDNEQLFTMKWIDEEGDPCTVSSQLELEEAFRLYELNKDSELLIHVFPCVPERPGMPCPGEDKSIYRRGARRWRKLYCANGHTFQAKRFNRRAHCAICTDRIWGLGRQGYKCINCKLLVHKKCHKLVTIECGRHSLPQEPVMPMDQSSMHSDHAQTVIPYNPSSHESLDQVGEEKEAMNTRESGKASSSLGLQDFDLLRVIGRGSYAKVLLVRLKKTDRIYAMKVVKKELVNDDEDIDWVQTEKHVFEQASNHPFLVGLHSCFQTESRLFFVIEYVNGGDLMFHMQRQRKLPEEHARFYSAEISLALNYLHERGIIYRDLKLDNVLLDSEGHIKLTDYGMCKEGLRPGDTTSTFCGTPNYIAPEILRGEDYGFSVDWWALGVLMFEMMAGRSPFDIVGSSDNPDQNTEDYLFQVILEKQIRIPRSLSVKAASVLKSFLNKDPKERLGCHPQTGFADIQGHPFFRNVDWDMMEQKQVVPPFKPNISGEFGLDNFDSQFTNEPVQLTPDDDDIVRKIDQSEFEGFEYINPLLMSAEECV

[9] = target: T3, Serine/threonine-protein kinase D1 (Homo sapiens) (UniProt Q15139); conditions: at 1 µM
T3 sequence (whole entry): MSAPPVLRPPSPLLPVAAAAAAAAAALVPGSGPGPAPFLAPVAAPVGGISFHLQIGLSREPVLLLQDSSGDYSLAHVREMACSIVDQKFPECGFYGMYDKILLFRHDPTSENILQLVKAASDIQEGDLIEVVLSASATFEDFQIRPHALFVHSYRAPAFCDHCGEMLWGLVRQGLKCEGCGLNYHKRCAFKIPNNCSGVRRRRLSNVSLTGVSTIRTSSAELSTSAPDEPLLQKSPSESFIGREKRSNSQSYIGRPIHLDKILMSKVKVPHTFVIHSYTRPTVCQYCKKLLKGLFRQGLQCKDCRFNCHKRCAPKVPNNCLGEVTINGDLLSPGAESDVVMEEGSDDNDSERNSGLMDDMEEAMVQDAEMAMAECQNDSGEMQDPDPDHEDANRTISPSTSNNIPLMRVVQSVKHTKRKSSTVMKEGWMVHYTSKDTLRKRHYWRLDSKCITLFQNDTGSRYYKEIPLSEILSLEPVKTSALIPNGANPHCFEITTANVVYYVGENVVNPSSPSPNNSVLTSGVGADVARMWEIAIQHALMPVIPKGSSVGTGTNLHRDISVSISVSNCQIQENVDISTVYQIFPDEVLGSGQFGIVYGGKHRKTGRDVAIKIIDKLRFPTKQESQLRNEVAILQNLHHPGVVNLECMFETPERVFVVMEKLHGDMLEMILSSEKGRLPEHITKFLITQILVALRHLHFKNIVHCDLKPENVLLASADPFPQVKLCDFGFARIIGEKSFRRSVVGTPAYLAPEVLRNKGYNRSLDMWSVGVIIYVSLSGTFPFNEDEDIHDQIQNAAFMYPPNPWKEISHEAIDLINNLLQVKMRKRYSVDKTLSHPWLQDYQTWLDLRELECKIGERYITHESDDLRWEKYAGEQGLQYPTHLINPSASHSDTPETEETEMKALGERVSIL

[10] = target: T3, Serine/threonine-protein kinase D1 (Homo sapiens); conditions: at 10 µM
[11] = target: Tyrosine-protein kinase HCK (Homo sapiens) (UniProt P08631); conditions: at 1 µM
[12] = target: Tyrosine-protein kinase HCK (Homo sapiens) (UniProt P08631); conditions: at 1 µM; remark: listed apart in the source
[13] = target: Tyrosine-protein kinase HCK (Homo sapiens) (UniProt P08631); conditions: at 10 µM; remark: listed apart in the source
[14] = target: Insulin-like growth factor 1 receptor (Homo sapiens) (UniProt P08069); conditions: at 10 µM
[15] = target: Protein kinase C eta type (Homo sapiens) (UniProt P24723); conditions: at 1 µM
[16] = target: Protein kinase C eta type (Homo sapiens) (UniProt P24723); conditions: at 10 µM
[17] = target: T4, Serine/threonine-protein kinase D2 (Homo sapiens) (UniProt Q9BZL6); conditions: at 1 µM
T4 sequence (whole entry): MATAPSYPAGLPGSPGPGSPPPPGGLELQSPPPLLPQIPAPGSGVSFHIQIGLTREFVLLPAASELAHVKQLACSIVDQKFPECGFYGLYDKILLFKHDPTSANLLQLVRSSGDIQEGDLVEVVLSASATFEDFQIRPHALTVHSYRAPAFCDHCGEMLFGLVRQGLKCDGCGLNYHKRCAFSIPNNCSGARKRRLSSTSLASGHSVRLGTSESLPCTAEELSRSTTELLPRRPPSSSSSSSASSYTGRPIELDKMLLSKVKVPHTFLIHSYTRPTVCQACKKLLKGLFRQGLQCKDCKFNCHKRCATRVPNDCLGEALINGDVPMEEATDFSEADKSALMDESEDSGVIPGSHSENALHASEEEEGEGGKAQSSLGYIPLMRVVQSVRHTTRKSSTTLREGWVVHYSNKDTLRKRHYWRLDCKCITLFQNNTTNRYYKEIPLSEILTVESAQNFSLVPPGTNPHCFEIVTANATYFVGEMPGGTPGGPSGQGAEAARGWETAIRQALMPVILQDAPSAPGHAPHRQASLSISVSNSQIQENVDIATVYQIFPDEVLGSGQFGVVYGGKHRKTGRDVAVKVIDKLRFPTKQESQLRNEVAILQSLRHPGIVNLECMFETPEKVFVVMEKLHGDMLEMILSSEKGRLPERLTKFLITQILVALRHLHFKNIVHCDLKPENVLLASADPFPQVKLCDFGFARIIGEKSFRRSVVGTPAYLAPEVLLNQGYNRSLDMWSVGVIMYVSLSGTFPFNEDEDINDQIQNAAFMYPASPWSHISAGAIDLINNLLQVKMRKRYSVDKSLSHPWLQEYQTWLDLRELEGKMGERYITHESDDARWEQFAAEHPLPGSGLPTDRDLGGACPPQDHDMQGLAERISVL

[18] = target: T5, Protein kinase C zeta type (Homo sapiens) (UniProt Q05513); conditions: at 10 µM
T5 sequence (whole entry): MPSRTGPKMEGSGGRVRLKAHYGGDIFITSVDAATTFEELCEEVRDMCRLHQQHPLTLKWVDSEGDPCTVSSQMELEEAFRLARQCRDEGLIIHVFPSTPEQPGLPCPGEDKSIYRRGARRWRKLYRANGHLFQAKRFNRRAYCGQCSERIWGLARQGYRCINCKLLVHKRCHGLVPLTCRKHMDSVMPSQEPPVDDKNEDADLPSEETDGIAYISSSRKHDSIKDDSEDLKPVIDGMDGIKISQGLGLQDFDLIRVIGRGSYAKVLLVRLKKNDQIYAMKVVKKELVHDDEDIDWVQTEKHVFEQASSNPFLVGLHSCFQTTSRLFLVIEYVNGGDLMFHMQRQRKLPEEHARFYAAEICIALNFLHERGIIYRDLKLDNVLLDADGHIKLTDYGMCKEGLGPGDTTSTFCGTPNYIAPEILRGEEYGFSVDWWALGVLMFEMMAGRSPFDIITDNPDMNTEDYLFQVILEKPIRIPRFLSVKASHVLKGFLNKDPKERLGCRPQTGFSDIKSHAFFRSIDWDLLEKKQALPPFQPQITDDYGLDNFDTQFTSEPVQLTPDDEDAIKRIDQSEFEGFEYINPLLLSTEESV

[19] = target: T2, Protein kinase C iota type (Homo sapiens); conditions: at 10 µM
[20] = target: T4, Serine/threonine-protein kinase D2 (Homo sapiens); conditions: at 10 µM

Chain of Protein kinase C theta type (Homo sapiens) (Q04759 whole entry, looked up): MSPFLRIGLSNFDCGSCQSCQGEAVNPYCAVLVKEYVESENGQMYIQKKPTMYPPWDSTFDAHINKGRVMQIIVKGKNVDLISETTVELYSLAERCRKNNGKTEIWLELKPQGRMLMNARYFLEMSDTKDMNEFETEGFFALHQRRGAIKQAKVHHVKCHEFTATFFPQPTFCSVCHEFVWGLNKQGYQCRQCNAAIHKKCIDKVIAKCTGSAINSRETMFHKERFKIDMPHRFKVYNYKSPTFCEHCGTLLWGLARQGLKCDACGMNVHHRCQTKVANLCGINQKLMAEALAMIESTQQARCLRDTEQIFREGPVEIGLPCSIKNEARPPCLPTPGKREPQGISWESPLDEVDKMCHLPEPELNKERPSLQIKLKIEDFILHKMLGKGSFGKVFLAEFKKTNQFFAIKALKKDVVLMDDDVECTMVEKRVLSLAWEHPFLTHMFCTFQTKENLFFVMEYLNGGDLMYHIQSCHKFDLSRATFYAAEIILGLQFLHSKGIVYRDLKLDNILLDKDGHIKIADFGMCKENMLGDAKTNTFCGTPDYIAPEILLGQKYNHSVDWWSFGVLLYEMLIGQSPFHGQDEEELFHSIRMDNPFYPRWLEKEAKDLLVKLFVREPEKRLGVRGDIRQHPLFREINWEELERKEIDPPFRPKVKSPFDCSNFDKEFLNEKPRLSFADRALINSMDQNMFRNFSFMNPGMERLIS
Chain of Tyrosine-protein kinase HCK (Homo sapiens) (P08631 2-526 limits assumed): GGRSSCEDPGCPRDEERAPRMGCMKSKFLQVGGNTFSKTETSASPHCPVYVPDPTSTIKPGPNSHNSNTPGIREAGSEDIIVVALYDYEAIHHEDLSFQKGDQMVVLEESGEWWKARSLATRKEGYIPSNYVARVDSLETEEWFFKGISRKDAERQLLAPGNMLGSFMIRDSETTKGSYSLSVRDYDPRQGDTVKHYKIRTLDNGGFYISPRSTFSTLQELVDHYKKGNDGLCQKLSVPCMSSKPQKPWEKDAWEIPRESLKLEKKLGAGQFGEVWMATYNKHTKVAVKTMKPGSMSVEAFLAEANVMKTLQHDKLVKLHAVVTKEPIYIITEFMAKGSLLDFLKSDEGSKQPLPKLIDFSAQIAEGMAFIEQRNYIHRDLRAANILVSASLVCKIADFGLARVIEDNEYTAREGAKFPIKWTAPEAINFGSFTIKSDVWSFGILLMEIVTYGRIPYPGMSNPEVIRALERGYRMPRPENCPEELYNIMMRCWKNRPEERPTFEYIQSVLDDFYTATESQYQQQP
Chain of Protein kinase C eta type (Homo sapiens) (P24723 whole entry): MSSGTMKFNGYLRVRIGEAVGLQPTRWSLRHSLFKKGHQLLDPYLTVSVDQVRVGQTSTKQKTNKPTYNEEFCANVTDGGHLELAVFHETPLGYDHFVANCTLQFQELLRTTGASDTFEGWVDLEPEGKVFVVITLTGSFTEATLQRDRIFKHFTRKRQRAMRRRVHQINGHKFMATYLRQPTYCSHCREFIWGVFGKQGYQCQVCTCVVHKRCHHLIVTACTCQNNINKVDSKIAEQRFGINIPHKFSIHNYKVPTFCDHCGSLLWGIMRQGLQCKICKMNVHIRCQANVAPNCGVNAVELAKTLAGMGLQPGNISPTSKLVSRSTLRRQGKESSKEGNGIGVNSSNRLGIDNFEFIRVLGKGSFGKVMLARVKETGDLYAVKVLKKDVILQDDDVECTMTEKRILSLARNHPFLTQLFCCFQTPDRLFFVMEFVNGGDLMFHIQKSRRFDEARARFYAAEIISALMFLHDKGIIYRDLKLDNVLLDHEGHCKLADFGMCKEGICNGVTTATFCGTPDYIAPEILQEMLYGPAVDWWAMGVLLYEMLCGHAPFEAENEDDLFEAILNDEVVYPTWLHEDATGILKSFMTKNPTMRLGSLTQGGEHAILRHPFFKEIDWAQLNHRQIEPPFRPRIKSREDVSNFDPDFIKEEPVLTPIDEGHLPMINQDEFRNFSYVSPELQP
Chain of Homeodomain-interacting protein kinase 3 (Homo sapiens) (Q9H422 whole entry, looked up): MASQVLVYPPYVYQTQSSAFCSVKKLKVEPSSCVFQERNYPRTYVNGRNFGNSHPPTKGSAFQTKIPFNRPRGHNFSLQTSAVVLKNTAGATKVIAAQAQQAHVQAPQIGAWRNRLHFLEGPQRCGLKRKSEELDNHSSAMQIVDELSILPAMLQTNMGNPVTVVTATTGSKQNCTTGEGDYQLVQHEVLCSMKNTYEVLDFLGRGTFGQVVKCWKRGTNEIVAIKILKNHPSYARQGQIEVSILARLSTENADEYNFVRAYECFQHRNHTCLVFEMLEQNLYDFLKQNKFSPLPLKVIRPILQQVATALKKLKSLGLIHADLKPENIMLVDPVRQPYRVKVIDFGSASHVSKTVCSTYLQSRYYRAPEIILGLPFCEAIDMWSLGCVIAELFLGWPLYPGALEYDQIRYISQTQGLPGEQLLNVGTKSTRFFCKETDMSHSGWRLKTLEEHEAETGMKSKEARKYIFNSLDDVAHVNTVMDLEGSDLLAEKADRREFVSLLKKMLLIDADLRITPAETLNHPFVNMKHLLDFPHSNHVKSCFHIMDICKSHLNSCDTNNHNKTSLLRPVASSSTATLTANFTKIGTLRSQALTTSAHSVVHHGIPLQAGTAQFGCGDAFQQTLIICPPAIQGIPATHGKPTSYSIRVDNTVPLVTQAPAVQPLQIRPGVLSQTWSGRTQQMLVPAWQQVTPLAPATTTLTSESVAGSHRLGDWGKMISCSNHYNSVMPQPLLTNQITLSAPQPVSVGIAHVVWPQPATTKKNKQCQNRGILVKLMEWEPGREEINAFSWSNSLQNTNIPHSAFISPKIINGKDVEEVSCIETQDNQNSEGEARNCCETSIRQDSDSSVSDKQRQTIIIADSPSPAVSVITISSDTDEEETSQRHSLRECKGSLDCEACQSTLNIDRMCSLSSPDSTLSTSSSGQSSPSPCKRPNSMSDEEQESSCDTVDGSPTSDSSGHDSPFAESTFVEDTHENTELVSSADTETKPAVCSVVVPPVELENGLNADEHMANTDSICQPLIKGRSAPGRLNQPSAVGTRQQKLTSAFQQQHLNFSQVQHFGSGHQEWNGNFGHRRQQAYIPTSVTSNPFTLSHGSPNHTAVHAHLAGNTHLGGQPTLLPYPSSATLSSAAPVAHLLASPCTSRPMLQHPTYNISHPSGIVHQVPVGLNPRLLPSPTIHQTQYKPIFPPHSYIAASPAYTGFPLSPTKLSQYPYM
Chain of Insulin-like growth factor 1 receptor (Homo sapiens) (P08069 31-736 limits assumed): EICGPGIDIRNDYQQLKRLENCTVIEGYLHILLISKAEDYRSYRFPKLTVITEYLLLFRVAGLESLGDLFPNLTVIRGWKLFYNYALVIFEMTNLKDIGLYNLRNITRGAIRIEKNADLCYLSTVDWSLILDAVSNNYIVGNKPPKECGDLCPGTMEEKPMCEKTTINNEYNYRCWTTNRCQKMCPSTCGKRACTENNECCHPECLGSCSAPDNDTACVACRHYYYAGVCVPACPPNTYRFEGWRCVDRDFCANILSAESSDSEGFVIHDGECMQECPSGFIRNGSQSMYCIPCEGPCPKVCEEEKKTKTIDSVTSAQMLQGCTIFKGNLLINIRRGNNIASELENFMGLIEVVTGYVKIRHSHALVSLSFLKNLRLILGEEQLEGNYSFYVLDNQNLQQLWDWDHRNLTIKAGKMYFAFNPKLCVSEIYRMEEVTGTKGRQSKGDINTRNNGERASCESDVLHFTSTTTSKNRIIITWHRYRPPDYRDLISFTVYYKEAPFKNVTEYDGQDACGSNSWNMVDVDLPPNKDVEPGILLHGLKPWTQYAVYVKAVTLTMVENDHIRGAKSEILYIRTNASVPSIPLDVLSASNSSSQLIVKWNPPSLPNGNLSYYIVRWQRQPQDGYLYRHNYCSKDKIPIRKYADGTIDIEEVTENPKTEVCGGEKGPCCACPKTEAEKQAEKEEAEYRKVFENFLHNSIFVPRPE
Chain of Insulin-like growth factor 1 receptor (Homo sapiens) (P08069 741-1367 limits assumed): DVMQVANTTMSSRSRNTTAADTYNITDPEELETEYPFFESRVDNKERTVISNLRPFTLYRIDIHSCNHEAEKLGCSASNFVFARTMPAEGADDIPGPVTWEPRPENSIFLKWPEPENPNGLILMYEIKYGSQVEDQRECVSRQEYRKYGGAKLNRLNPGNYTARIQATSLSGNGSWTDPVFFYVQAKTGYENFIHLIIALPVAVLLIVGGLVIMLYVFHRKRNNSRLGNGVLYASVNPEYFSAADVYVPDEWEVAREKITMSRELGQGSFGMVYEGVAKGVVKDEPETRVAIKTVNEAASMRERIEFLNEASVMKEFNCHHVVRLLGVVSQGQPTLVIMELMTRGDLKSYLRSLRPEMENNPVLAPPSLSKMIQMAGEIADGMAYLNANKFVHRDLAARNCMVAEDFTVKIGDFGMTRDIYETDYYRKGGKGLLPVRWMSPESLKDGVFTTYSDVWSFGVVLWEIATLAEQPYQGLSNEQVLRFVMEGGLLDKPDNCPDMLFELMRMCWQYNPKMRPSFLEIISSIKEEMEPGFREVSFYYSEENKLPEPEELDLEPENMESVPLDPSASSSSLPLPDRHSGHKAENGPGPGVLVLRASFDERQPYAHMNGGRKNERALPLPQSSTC

Structure (SMILES) | residual activity [1] [%] | residual activity [2] [%] | residual activity [3] [%] | residual activity [4] [%] | residual activity [5] [%] | residual activity [6] [%] | residual activity [7] [%] | residual activity [8] | residual activity [9] [%] | residual activity [10] [%] | residual activity [11] [%] | residual activity [12] [%] | residual activity [13] [%] | residual activity [14] [%] | residual activity [15] [%] | residual activity [16] [%] | residual activity [17] [%] | residual activity [18] [%] | residual activity [19] [%] | residual activity [20] [%]
Oc1cccc(-c2nc(N3CCOCC3)c3oc4ncccc4c3n2)c1 | 59 | 76 | 32 | 68 | 131 | 84 | 86 | 89% (inactive) | 97 | 89 |  |  |  |  |  |  |  |  |  | 
CCCC(=O)Oc1ccc2[nH]c(C(=O)c3cc4ccccc4[nH]3)cc2c1 | 98 | 106 | 99 | 36 | 143 | 92 | 75 | 99% (inactive) | 101 | 103 | 70 | 98 | 94 | 106 | 102 | 81 | 99 |  |  | 
Cn1c2ccccc2c2c3c(c4c5ccccc5n(CCC#N)c4c21)CNC3=O |  | 11 | 8 | 9 | 145 |  |  |  | 5 | 12 | 31 | 69 | 58 | 104 | 72 | 60 |  | 108 |  | 
CC(C)[C@H](CO)Nc1nc(Nc2cc(N)cc(Cl)c2)c2ncn(C(C)C)c2n1 | 73 | 57 | 20 | 5 | 118 | 77 | 23 |  | 99 | 81 | 27 | 50 | 9 | 92 | 97 | 99 | 96 |  | 89 | 99
